Reference: the OligoGym collection

Legend:
Assay in all cases: pooled miR-30 sensor sort-seq; sequence = guide strand
Settings in all cases: shRNA
[1] = biological target: PDZD4
[2] = biological target: PDP1
[3] = biological target: PGLYRP2
[4] = biological target: PION
[5] = biological target: PML
[6] = biological target: POLR3B
[7] = biological target: PPEF1
[8] = biological target: PPCS
[9] = biological target: PPARGC1A
[10] = biological target: PPIA
[11] = biological target: PPIP5K1
[12] = biological target: PPM1E
[13] = biological target: PPP1R13B
[14] = biological target: PPM1F
[15] = biological target: PPM1J

TGTCCTTGTCCGACTTCTCGGG
sensor-assay potency score (higher = more potent) [1]: -0.294

TATTATAGTAGTATCTTTTTAA
sensor-assay potency score (higher = more potent) [2]: -1.01

TCTGGGTCTGGGAACCTCGGAG
sensor-assay potency score (higher = more potent) [3]: -0.74

ATCTCTTAGAGACACTCCTGGC
sensor-assay potency score (higher = more potent) [3]: -0.911

TTCTTTAGTAGACTGAACTAAA
sensor-assay potency score (higher = more potent) [4]: -0.809

TAGACTGAACTAAACTTGCAGC
sensor-assay potency score (higher = more potent) [4]: -0.224

TATCTTTCTACATGGATGGAGT
sensor-assay potency score (higher = more potent) [5]: -0.448

TTTCCTTGTAGCAGCATCCAAC
sensor-assay potency score (higher = more potent) [6]: -0.877

TAATCTTACCAATAACAGCTTG
sensor-assay potency score (higher = more potent) [7]: -0.683

TTCACCATCTCTAAGAGCCCTG
sensor-assay potency score (higher = more potent) [8]: -0.3

TTATCCACTATCTTCTCTTCTA
sensor-assay potency score (higher = more potent) [8]: -0.111

TAAATTTCCAAAGCCTTCCGAG
sensor-assay potency score (higher = more potent) [8]: -0.661

TATCGAGTCCACATAATCCCAT
sensor-assay potency score (higher = more potent) [7]: -1.01

TAGTTGTCTAGAGTCTTGGAGC
sensor-assay potency score (higher = more potent) [9]: -1.01

TACAATAAACACAAAGGACTGT
sensor-assay potency score (higher = more potent) [8]: 0.367

TTTTTTTGTAGTTTTCACCATC
sensor-assay potency score (higher = more potent) [8]: -0.312

TTGTATGTGAGTGAAATTCGGC
sensor-assay potency score (higher = more potent) [7]: -0.494

TAAACTTAACTCTGCAATCCAG
sensor-assay potency score (higher = more potent) [10]: -0.459

TTAGGATGAAGTTCTCATCTTC
sensor-assay potency score (higher = more potent) [10]: 0.589

TTGATGCTGATAAATTTCCAAA
sensor-assay potency score (higher = more potent) [8]: -1.35

TTTTCCATAGTATCCACTCTTT
sensor-assay potency score (higher = more potent) [7]: -0.493

TTGTAGTTTTCACCATCTCTAA
sensor-assay potency score (higher = more potent) [8]: -1.34

AAACTTAACTCTGCAATCCAGC
sensor-assay potency score (higher = more potent) [10]: -0.893

TCTTCTTGCTGGTCTTGCCATT
sensor-assay potency score (higher = more potent) [10]: -1.28

TAGGTCTGCATAGTTAGACTTG
sensor-assay potency score (higher = more potent) [9]: -0.55

TTTTCTGTGGTCTTGAAGTTGG
sensor-assay potency score (higher = more potent) [7]: -0.736

TATTTCATAATCATAAACTTAA
sensor-assay potency score (higher = more potent) [10]: -0.804

TTCGTCGTCAAAAACAGCTTGA
sensor-assay potency score (higher = more potent) [9]: -0.0941

TTCATTGTTATCTGCAGTGGGC
sensor-assay potency score (higher = more potent) [8]: -0.306

TTATGCAAAATTTCTTTCGTGA
sensor-assay potency score (higher = more potent) [7]: 0.493

TAAACACAAAGGACTGTCGTGA
sensor-assay potency score (higher = more potent) [8]: 0.415

TTCTCTTCTATCTCTACGCCTT
sensor-assay potency score (higher = more potent) [8]: -0.45

TCTGATAGCAATAACTTGGTTT
sensor-assay potency score (higher = more potent) [8]: 0.221

TTACATTTGAATATTCTTGATT
sensor-assay potency score (higher = more potent) [9]: 0.253

TTCATCAGCATATTCGATGGAC
sensor-assay potency score (higher = more potent) [7]: -0.181

TAGGTAATGAAACCATAGCTGT
sensor-assay potency score (higher = more potent) [9]: -0.856

TAGTAGTTTTCTCTTGTGCTGT
sensor-assay potency score (higher = more potent) [7]: -0.247

TACAGAAGGAATGATCTGGTGG
sensor-assay potency score (higher = more potent) [10]: 0.317

TTTCTAGTTGTCTAGAGTCTTG
sensor-assay potency score (higher = more potent) [9]: -1.22

TTCTGCTGTCTTTGGGACCTTG
sensor-assay potency score (higher = more potent) [10]: -0.756

TAATGCTGAAACCAAATCCTAT
sensor-assay potency score (higher = more potent) [7]: -0.921

TTGTTCATCAGCATATTCGATG
sensor-assay potency score (higher = more potent) [7]: -0.664

TAGTTTTCCAACATGAAGGAAA
sensor-assay potency score (higher = more potent) [7]: -0.591

TTTTATTGTGCTTCGAGTCAGT
sensor-assay potency score (higher = more potent) [7]: 0.317

TTTGGCACCATCTTCATTGTTA
sensor-assay potency score (higher = more potent) [8]: 0.148

TAACCAAATCCTTTCTCTCCAG
sensor-assay potency score (higher = more potent) [10]: -0.631

TTTATCACTTTCATCTTCGCTG
sensor-assay potency score (higher = more potent) [9]: 0.495

TCATCTTCAAATTTCTCCCCAT
sensor-assay potency score (higher = more potent) [10]: -0.0656

TAAAGCATGATGACAATCTGGG
sensor-assay potency score (higher = more potent) [11]: 0.285

TAGATTGAAAACACTGTACTTT
sensor-assay potency score (higher = more potent) [12]: 0.776

TTGCTGTAGTCGACTTGTCCTC
sensor-assay potency score (higher = more potent) [13]: -0.682

ATATCTGTAAATATGAACCCAC
sensor-assay potency score (higher = more potent) [14]: -0.596

TATGACACAACAGGTCATCTTG
sensor-assay potency score (higher = more potent) [14]: -0.621

TAGCACATCATCTGGGCAGTGC
sensor-assay potency score (higher = more potent) [15]: -0.403

TTTTAGATTGAAAACACTGTAC
sensor-assay potency score (higher = more potent) [12]: 0.00481

TTGCTTTCTTTGGTGCACCAGG
sensor-assay potency score (higher = more potent) [12]: -0.843

TTCACTGCCTAGCAGCTCTGGT
sensor-assay potency score (higher = more potent) [15]: -0.516

ACAGTCAGTAGTGACATCCCAC
sensor-assay potency score (higher = more potent) [15]: -0.629

AACATCTGGTCGGTGCGCCGGA
sensor-assay potency score (higher = more potent) [14]: -0.815

AAGGTCTGTCTGTAGCAGCTGT
sensor-assay potency score (higher = more potent) [14]: -0.309

TACAGCTTTGTTCATGTCCCTC
sensor-assay potency score (higher = more potent) [12]: -0.388

TCGATCTTTTTGTAGGCCCAGC
sensor-assay potency score (higher = more potent) [15]: -1.4

TAAATTATATGACACAACAGGT
sensor-assay potency score (higher = more potent) [14]: -0.732

TTATATGACACAACAGGTCATC
sensor-assay potency score (higher = more potent) [14]: -0.681

TTAAATTATATGACACAACAGG
sensor-assay potency score (higher = more potent) [14]: -0.831

TCTGTCTGTAGCAGCTGTGAAA
sensor-assay potency score (higher = more potent) [14]: -1.23

TTAACTGACTTATTTAAGGCGC
sensor-assay potency score (higher = more potent) [13]: 0.229

TCAAACACAGCAAAGTAGGCGC
sensor-assay potency score (higher = more potent) [14]: -0.108

TAGTTCAACAGCTTGGCCCTTT
sensor-assay potency score (higher = more potent) [12]: 0.206

TTGATGACCTCGGCGTAGCCTG
sensor-assay potency score (higher = more potent) [15]: -0.901

TTCTGGTCTGTGTGGCTCCATC
sensor-assay potency score (higher = more potent) [14]: -1.7

TAGCAGGTAGATCACAACCAGT
sensor-assay potency score (higher = more potent) [15]: -1.29

TTCTACAACATCTCGACAGGTT
sensor-assay potency score (higher = more potent) [13]: 0.568

TAGATCACAACCAGTGCACAGC
sensor-assay potency score (higher = more potent) [15]: -0.65

TACCTCGCAGCATCCACGCCTC
sensor-assay potency score (higher = more potent) [14]: -0.377

TTTCTCACAAGCATAACCTGGG
sensor-assay potency score (higher = more potent) [12]: 0.732

TATATTTGTAGAGCTGCTGCAG
sensor-assay potency score (higher = more potent) [12]: 0.13

AAGTATCTCTACCAGGTCCTTT
sensor-assay potency score (higher = more potent) [15]: -0.98

TTGCTTGCTTCTATTTGTGTGA
sensor-assay potency score (higher = more potent) [12]: -0.309

TTGGATATAGCGGACATCCCTT
sensor-assay potency score (higher = more potent) [15]: -0.328

TAAAACTTTGGATTAAACCTGA
sensor-assay potency score (higher = more potent) [12]: -0.0256

TCTTTTTGTAGGCCCAGCCGGT
sensor-assay potency score (higher = more potent) [15]: -1.16

TTTCCTGAGAAACATCTGGTCG
sensor-assay potency score (higher = more potent) [14]: -0.801

TTACATTTCTCTGAGTTCGTTG
sensor-assay potency score (higher = more potent) [13]: -0.0932
